This is a sample that favours compounds with a hit; in the whole collection about 8% have one here.
RORgamma inh = inhibitors of mouse ROR gamma transcriptional activity; P51450; AID 2551; Drosophila S2 Gal4-RORgamma UAS-luciferase reporter, 20 h; 5.4% of 310,000 active; Potency, µM (highest dose often 53.6 µM), usual class: inhibitors; further: nearly all actives have a fitted effect of over 60% in size
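ROR gamma transcriptional activity was tracked as Gal4-UAS luciferase output in stably transfected Drosophila Schneider cells, with compound added 1 hr before 700 uM copper sulfate induction and a 20 hr ambient-temperature incubation.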
VP16 counter = Gal4-VP16 reporter inhibition counter-screen. Drosophila S2 Gal4-VP16 UAS-luciferase, luminescence, 20 h. Potency, µM (doses to about 53.6 µM), actives largely listed as inhibitors. 3.5% of 310,000 active. AID 2546;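 further: Gal4-VP16 expression switched on by copper sulfate through the metallothionein promoter; nearly all actives have a fitted effect of over 50% in size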
TSHR antagonist = human thyrotropin receptor antagonism | P16473 | TSHR-expressing cells, TSH-stimulated cAMP HTRF, 2 h; stronger effect = lower value | activity change, negative = inhibition, % at 11.5 µM | 0.2% of 330,000 active;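 active means activity change below a set negative limit, meaning inhibition stronger than a set level, cut at about -70% in these data; inconclusive means activity change between two set negative limits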
Target sequence (P16473 whole entry, looked up): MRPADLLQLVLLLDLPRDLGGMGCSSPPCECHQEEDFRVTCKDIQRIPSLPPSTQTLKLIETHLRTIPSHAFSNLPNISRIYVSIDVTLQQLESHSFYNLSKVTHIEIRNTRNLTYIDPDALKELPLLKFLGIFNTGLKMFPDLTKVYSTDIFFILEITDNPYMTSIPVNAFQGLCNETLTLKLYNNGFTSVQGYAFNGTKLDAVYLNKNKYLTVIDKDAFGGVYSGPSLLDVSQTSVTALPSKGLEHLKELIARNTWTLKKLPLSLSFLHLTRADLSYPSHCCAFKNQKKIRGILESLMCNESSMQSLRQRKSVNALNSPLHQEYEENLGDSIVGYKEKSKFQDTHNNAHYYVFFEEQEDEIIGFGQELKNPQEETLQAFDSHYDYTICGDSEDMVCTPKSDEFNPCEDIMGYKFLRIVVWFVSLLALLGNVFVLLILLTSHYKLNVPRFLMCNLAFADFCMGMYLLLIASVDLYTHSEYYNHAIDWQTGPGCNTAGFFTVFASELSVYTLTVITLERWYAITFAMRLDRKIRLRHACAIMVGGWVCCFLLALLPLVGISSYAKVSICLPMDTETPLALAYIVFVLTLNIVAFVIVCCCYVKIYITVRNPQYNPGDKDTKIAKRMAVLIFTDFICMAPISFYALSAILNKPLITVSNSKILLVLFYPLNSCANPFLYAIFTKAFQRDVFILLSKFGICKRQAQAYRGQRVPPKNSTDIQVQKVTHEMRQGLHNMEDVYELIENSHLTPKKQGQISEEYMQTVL
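TSHR-expressing cells were treated with compounds, then stimulated with TSH at EC80 (4nM final) for 2 hours at 37 deg C. Cellular cAMP was measured by HTRF competition between lysate cAMP and cAMP-d2 for a cryptate-labelled anti-cAMP antibody.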
ELG1 DNA repair = blocks ELG1-dependent DNA repair in HEK293T cells | HEK293T ELG1-luciferase reporter, luminescence, 16 h; DNA damage induced by 5-fluorouridine | Potency, µM (highest dose often 46.1 µM), hits mostly inhibitors | 2.3% of 330,000 active | AID 504467; further: nearly all actives have a fitted effect of over 55% in size
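Reporter activity after DNA damage by 5-fluorouridine is monitored. Compound-treated cells incubate 16 hr at 37 °C, then ONE-Glo is added for 30 min before luminescence reading.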
Coupling enz = counter-screen for Giardia aldolase inhibitors: coupling enzyme system; coupling enzyme system counterscreen, AmpLite Red fluorescence; activity change, negative = inhibition, % at 58.2 µM, hits read low; 0.67% of 290,000 active; AID 2472; in the data active means activity change below about -30%
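Activity here indicates interference with the coupling reaction, not aldolase inhibition. Compounds at 57.5 uM final met coupling enzymes for 10 min at RT; substrate and AmpLite Red detection followed, with a 525/598 nm fluorescence read after 20 min.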
Numbers stand for hits; - = inactive; ? = inconclusive; . = no result given; [ ] = remark or other dose. Unless noted, the call rests on the fitted dose curve; in most records, active means well fitted curve in the direction sought with a large enough effect; inconclusive means small, poorly fitted or top-dose-only effect, or another doubt; inactive means no such curve, though single readings can be large; an effect the other way counts as inactive or inconclusive.

SMILES | RORgamma inh | VP16 counter | TSHR antagonist | ELG1 DNA repair | Coupling enz
O=[N+]([O-])/C=C/c1ccccc1 | - | ? | . | . | .
NCC[C@H](NC(=O)[C@@H](N)CCCN=C(N)N[N+](=O)[O-])C(N)=O | - | - | . | . | -
COc1cc(C(=O)NC(=S)N2C[C@H]3C[C@H](C2)c2cccc(=O)n2C3)cc(OC)c1OC | - | - | - | - | -
CCCCn1c(N)c(C(=O)NCCN2CCOCC2)c2nc3ccccc3nc21 | - | - | - | 5.8µM | -
CCc1ccc(CN2CCN(Cc3ccc(SC)cc3)CC2)cc1 | - | - | - | 5.8µM | -
O=C(CSC1c2ccccc2-c2ccccc21)N/N=C/c1ccc(C(=O)O)cc1 | - | - | - | - | -
CCN1CCN(S(=O)(=O)c2ccc(Cl)c(C(=O)N(CC)CC(=O)Nc3ccc(OC)cc3)c2)CC1 | 5.62µM | - | - | - | .
CN(C)C(=O)Nc1cccc(C(F)(F)F)c1 | - | - | . | . | .
Nc1c(C(=O)NCCN2CCOCC2)c2nc3ccccc3nc2n1Cc1ccccc1 | - | - | - | ? | -
CN[C@H]1C[C@H]2O[C@@](C)([C@H]1OC)n1c3ccccc3c3c4c(c5c6ccccc6n2c5c31)C(=O)NC4 | ? | 6.3µM | - | 0.52µM | -
COC(=O)C1=C(c2ccccc2OCc2ccccc2)C[C@@H]2CC[C@H]1N2C(=O)NCCc1ccc(F)cc1 | . | . | - | 20.6µM | .
COC1=CC(=O)OC(CCc2ccccc2)C1 (stereo not given) | - | - | . | . | .
O=C(NC(=S)Nc1ccccc1N1CCCC1)c1ccccc1Br | 2.82µM | 2.82µM | - | - | .
COc1ccc(C)cc1NC(=O)c1c(C)nn(Cc2ccccc2)c1Cl | ? | - | - | 14.6µM | -
CC(=O)[C@H]1CC[C@H]2C3CC[C@H]4C[C@](C)(O)CC[C@]4(C)C3CC[C@]12C (stereo not given in full) | - | - | . | . | -
COc1cc(OC)cc(C(=O)NC(=S)N2C[C@H]3C[C@H](C2)c2cccc(=O)n2C3)c1 | 11µM | - | - | - | -
COC(=O)C1=C(c2ccc(-c3ccccc3)c(F)c2)C[C@@H]2CC[C@H]1N2C(=O)NC(C)C | . | . | -93.2 | - | .
O=c1[nH]sc2cc(F)ccc12 | 2.2µM | 2.8µM | - | - | -
COc1cc(C2c3cc4c(cc3C(OC(C)=O)[C@H]3COC(=O)C23)OCO4)cc(OC)c1OC (stereo not given in full) | - | - | . | . | -
COc1cc2c(cc1OC)-c1c(OC)c(OC)c(OC)c3ccnc(c13)C2=O | - | - | - | 6.5µM | -
O=C(Cn1cnc2ccccc2c1=O)NCC(=O)N1CCC2(CC1)OCCO2 | - | - | - | - | -
Cc1cccc(N)c1C | - | - | . | . | .
CSc1ccc(CN2CCN(c3ccccc3C)CC2)cc1 | -[1.91 µM] | - | - | - | -
C=CCNC(=O)c1c(N)n(Cc2ccco2)c2nc3ccccc3nc12 | - | - | - | ? | -
CC[C@@]1(O)C(=O)OCc2c1cc1n(c2=O)-c2cc3ccccc3nc2C1 | 0.13µM | ? | . | . | -
SMILES | RORgamma inh | VP16 counter | TSHR antagonist | ELG1 DNA repair | Coupling enz
CCCCc1ncc(CN2CCCC(C(=O)c3ccc(SC)cc3)C2)[nH]1 (stereo not given) | 11µM | - | - | ? | -
C[C@]12CC(=CO)C(=O)C[C@@H]1CC[C@@H]1[C@@H]2CC[C@@]2(C)[C@H]1CC[C@]2(C)O | ? | 10µM | - | . | -
COCCCn1c(N)c(C(=O)NCc2ccco2)c2nc3ccccc3nc21 | - | - | - | ? | -35
N#CSCC(=O)N1c2ccccc2CCc2ccccc21 | 11µM | ? | - | ? | -
COC(=O)C1=C(c2ccccc2OCc2ccccc2)C[C@@H]2CC[C@H]1N2C(=O)NCc1ccccc1 | . | . | - | ? | .
O=C(C[N+]12CCC(CC1)C(CO)C2)c1ccc([N+](=O)[O-])cc1 (stereo not given) | - | - | - | 9.2µM | -
COc1ccc(/C=C/c2cc(O)cc(O)c2)cc1 | 1.41µM | 3.55µM | . | . | -
O=C(O)CCC(CP(=O)(O)O)C(=O)O (stereo not given) | - | - | . | . | -
N#CN=C1SCCN1Cc1ccc(Cl)nc1 | - | - | . | . | -
CCC[C@@H]1CC2=CC(=O)CC[C@]2(C)[C@@H]2CC[C@@]3(C)[C@H](CC[C@]3(O)CCC(=O)O)[C@H]12 | - | - | . | . | -

Screening data deposited in PubChem by National Center for Advancing Translational Sciences (NCATS).
